Each structure is given as a SMILES string. “And” between values parts separate entries of the source, which are not always exact repeats. Equal values may be shown once. Records with an inconclusive call do not appear. The source made the active and inactive calls. The call rests on the fitted dose curve; in most records, active means well fitted inhibition curve with a large enough effect; inconclusive means small, poorly fitted or top-dose-only effect; inactive means flat fitted curve, though single readings scatter.

The text below walks through data of PubChem BioAssay (NCATS).

A short description of experiment [1]: Drug repurposing screens with cells derived from glioblastoma tumor samples (AID 1345199). Further: nearly all actives have a fitted effect of over 40% in size. The note with it: GBM patient neurospheres viability, ATP luminescence, 48 h. Put shortly:
(§1)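 Primary testing used CD133+ neurospheres from four GBM patients, seven concentrations, 48 h exposure and ATP-based viability; confirmation added three slower-growing patient lines.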

A further experiment deals with astro (control astrocytes). Described as above. The note with it: viability, ATP luminescence, 48 h; series mostly up to 45.9 µM. Put shortly: as §1
Setting [2] is: at 45.9 µM (top of the series), tumour line B.
The mark [3] stands for this setting: at 46.1 µM (top of the series), tumour line C.
[4] abbreviates: at 45.9 µM (top of the series), tumour line D.
Where [5] appears, read: at 46 µM (top of the series), tumour line A.
On the % scale 0 is the no-effect control and ±100 the full control effect; potency means the concentration at half of the fitted maximal effect.

For `O=C1OC2(c3ccccc31)c1cc(I)c(O)c(I)c1Oc1c2cc(I)c(O)c1I`, the activity, negative = cell killing in experiment [1] (setting [2]) was -23.6% (inactive). The Potency in experiment [1] (tumour line A) was 11.2 µM (active).

As for `Nc1c2ccccc2nc2ccccc12`, the activity, negative = cell killing in experiment [1] (setting [3]) is -4.16% (inactive). Besides, the Potency in experiment [1] (tumour line A) was 25.1 µM (active); in experiment [1] (tumour line B) it was 12.6 µM (active); in experiment [1] (tumour line D), 10 µM (active); with astro, 10 µM (active).

With `CCOc1ccc(NS(=O)(=O)c2ccc(N)cc2)nn1`, the activity, negative = cell killing was -20.8% (inactive) in experiment [1] (setting [2]), 5.52% (inactive) in experiment [1] (setting [4]), -27.9% (inactive) in experiment [1] (setting [5]) and 9.99% (inactive) in experiment [1] (setting [3]). Moreover, in the experiment on astro, the Potency result is “inactive”.

As for `CCCc1c2oc(C(=O)O)cc(=O)c2cc2c(=O)cc(C(=O)O)n(CC)c12`, the activity, negative = cell killing in experiment [1] (setting [2]) is -3.36% (inactive); in experiment [1] (setting [4]) it was -8.4% (inactive); in experiment [1] (setting [5]), -11% (inactive); in experiment [1] (setting [3]), -12.7% (inactive). Also, the Potency entry in the experiment with astro is “inactive”.

In the case of `CO/N=C(/C(=O)N[C@@H]1C(=O)N2C(C(=O)OCOC(=O)C(C)(C)C)=C(C)CS[C@H]12)c1csc(N)n1`, the activity, negative = cell killing in experiment [1] (setting [2]) was -3% (inactive); in experiment [1] (setting [4]) it was 4.02% (inactive); in experiment [1] (setting [5]) it was -24.5% (inactive); in experiment [1] (setting [3]), 0.657% (inactive). Further, the Potency result in the experiment on astro is “inactive”.

Regarding `Cc1ccc(O)cc1`, the activity, negative = cell killing is -22.9% (inactive) and -5.16% (inactive) in experiment [1] (setting [2]); -8.77% (inactive) and -8.54% (inactive) in experiment [1] (setting [4]); -10.9% (inactive) in experiment [1] (setting [5]); 8.95% (inactive) and -5.08% (inactive) in experiment [1] (setting [3]). Moreover, the Potency result in the experiment with astro was “inactive”.

As for `CCOC(=O)Cn1cccc1-c1nc(-c2ccc(OC)cc2)c(-c2ccc(OC)cc2)s1`, the activity, negative = cell killing in experiment [1] (setting [2]) was -12.2% (inactive); in experiment [1] (setting [4]), -21.7% (inactive); in experiment [1] (setting [3]), -5.22% (inactive). The Potency in experiment [1] (tumour line A) was 6.31 µM (active). For the same compound, in the experiment on astro, the Potency entry was “inactive”.

As for `CC(C)OC(=O)c1cc2c(OCC(O)CNC(C)(C)C)cccc2[nH]1` (stereo not given), the activity, negative = cell killing in experiment [1] (setting [2]) was -15.9% (inactive). In addition, the Potency in experiment [1] (tumour line A) was 11.2 µM (active); in experiment [1] (tumour line D), 22.4 µM (active).

As to `CCN1CCN(C(=O)N[C@@H](C(=O)N[C@@H]2C(=O)N3[C@@H]2SC(C)(C)[C@H]3C(=O)O)c2ccccc2)C(=O)C1=O`, the activity, negative = cell killing in experiment [1] (setting [2]) is -6.11% (inactive); in experiment [1] (setting [4]), -1.23% (inactive); in experiment [1] (setting [5]), -24% (inactive); in experiment [1] (setting [3]), 3.83% (inactive). Moreover, the Potency result in the experiment on astro was “inactive”.

Turning to `C=CC[N+]1([C@H]2C[C@H]3[C@@H]4CC[C@H]5C[C@H](OC(C)=O)[C@@H](N6CCCCC6)C[C@]5(C)[C@H]4CC[C@]3(C)[C@H]2OC(=O)CC)CCCCC1`, the figures for the activity, negative = cell killing in experiment [1] (setting [2]), in experiment [1] (setting [4]) and in experiment [1] (setting [3]) were -10% (inactive), -23% (inactive) and -14.4% (inactive), respectively. The Potency in experiment [1] (tumour line A) was 6.31 µM (active). Moreover, in the experiment with astro, the Potency result was “inactive”.

As to `O=C(O)CCCC[C@@H]1SC[C@@H]2NC(=O)N[C@@H]21`, the activity, negative = cell killing in experiment [1] (setting [2]) is -20.7% (inactive); in experiment [1] (setting [4]) it was -14.6% (inactive); in experiment [1] (setting [3]), -26% (inactive). The Potency in experiment [1] (tumour line A) is 17.8 µM (active). Further, the Potency entry in the experiment with astro is “inactive”.

With `CCNC(=O)NCCCOc1cccc(CN2CCCCC2)c1`, the activity, negative = cell killing in experiment [1] (setting [2]) was -3.43% (inactive); in experiment [1] (setting [4]), -22.4% (inactive); in experiment [1] (setting [3]), -25.1% (inactive). The Potency in experiment [1] (tumour line A) was 17.8 µM (active). The Potency result in the experiment on astro was “inactive”.

On to `Nc1ccc2cc3ccc(N)cc3nc2c1`, for which, in experiment [1] (setting [3]), the activity, negative = cell killing was -19.3% (inactive). Further, the Potency in experiment [1] (tumour line A) was 22.4 µM (active); in experiment [1] (tumour line B), 14.1 µM (active); in experiment [1] (tumour line D), 7.94 µM (active); with astro, 10 µM (active).

With `CC(C)C[C@H](NC(=O)CNC(=O)[C@H](Cc1ccc(O)cc1)NC(=O)[C@H](CO)NC(=O)[C@H](Cc1c[nH]c2ccccc12)NC(=O)[C@H](Cc1cnc[nH]1)NC(=O)[C@@H]1CCC(=O)N1)C(=O)N[C@@H](CCCN=C(N)N)C(=O)N1CCC[C@H]1C(=O)NCC(N)=O` (stereo in doubt), the activity, negative = cell killing was -6.26% (inactive) in experiment [1] (setting [2]), 6.77% (inactive) in experiment [1] (setting [4]), -26% (inactive) in experiment [1] (setting [5]) and -6.29% (inactive) in experiment [1] (setting [3]). Further, the Potency result in the experiment on astro was “inactive”.

As for `CCCC(=O)O[C@]1(C(=O)COC(=O)CC)CC[C@H]2[C@@H]3CCC4=CC(=O)CC[C@]4(C)[C@H]3[C@@H](O)C[C@@]21C`, the activity, negative = cell killing in experiment [1] (setting [2]) was -1.31% (inactive); in experiment [1] (setting [4]), -7.61% (inactive); in experiment [1] (setting [5]) it was -4.97% (inactive); in experiment [1] (setting [3]) it was 15.1% (inactive). In addition, in the experiment on astro, the Potency entry is “inactive”.

As for `OCc1cccnc1`, the activity, negative = cell killing in experiment [1] (setting [2]) is -6.38% (inactive); in experiment [1] (setting [4]), -1.28% (inactive); in experiment [1] (setting [5]), -22% (inactive); in experiment [1] (setting [3]), -5.89% (inactive). In the experiment on astro, the Potency entry is “inactive”.

For the compound `CN(C(=O)C(Cl)Cl)c1ccc(OC(=O)c2ccco2)cc1`, the activity, negative = cell killing was -5.88% (inactive) in experiment [1] (setting [2]), -16.9% (inactive) in experiment [1] (setting [4]) and -29.6% (inactive) in experiment [1] (setting [3]). Further, the Potency in experiment [1] (tumour line A) is 35.5 µM (active). Further, the Potency result in the experiment on astro was “inactive”.

On to `CC(=O)OCC[N+](C)(C)C`, for which the activity, negative = cell killing is -0.685% (inactive) in experiment [1] (setting [2]), 1.13% (inactive) in experiment [1] (setting [4]), -13.5% (inactive) in experiment [1] (setting [5]) and 18% (inactive) in experiment [1] (setting [3]). For the same compound, the Potency result in the experiment on astro was “inactive”.

`C[C@H]1NCc2cc(-c3ccc4c(=O)c(C(=O)O)cn(C5CC5)c4c3OC(F)F)ccc21`: the activity, negative = cell killing is 3.7% (inactive) in experiment [1] (setting [2]), 27.3% (inactive) in experiment [1] (setting [4]), -27.3% (inactive) in experiment [1] (setting [5]) and -18% (inactive) in experiment [1] (setting [3]). The Potency entry in the experiment with astro was “inactive”.

With `Nc1nnnn1-c1ccccc1`, the activity, negative = cell killing in experiment [1] (setting [2]) is -11.1% (inactive); in experiment [1] (setting [4]) it was -15.7% (inactive); in experiment [1] (setting [5]), -29.5% (inactive); in experiment [1] (setting [3]), 12.1% (inactive). For the same compound, the Potency entry in the experiment on astro was “inactive”.
